Assay results taken from PubChem BioAssay (NCATS).
Values joined by “and” are separate entries in the source; they are usually repeats but may differ in a detail not shown here. Equal entries are not always repeated. Results filed as inconclusive are left out. Active and inactive are the calls of the source. Unless noted, calls follow the shape of the dose curve; as a rule, active = well fitted curve in the direction sought with a large enough effect; inconclusive = small, poorly fitted or top-dose-only effect, or another doubt; inactive = no such curve, though single readings can be large; an effect the other way counts as inactive or inconclusive.

Legend:
[1] = biological target: Cellular tumor antigen p53 (Homo sapiens) (UniProt P04637); assay: Primary qHTS for small molecule compounds that upregulate eGFP-tagged delta133p53alpha (in N-terminal) cells. (AID 2060322); settings: NCI-H358 eGFP-delta133p53alpha fluorescence, 24 h; activation: hits give high values;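 also: cells pre-induced with doxycycline then dosed without doxycycline; 0% = DMSO vehicle and 100% = reference activator; nearly all actives have a fitted effect of over 75% in size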
Chain of Cellular tumor antigen p53 (Homo sapiens) (P04637 whole entry, looked up, the tested form may be a part): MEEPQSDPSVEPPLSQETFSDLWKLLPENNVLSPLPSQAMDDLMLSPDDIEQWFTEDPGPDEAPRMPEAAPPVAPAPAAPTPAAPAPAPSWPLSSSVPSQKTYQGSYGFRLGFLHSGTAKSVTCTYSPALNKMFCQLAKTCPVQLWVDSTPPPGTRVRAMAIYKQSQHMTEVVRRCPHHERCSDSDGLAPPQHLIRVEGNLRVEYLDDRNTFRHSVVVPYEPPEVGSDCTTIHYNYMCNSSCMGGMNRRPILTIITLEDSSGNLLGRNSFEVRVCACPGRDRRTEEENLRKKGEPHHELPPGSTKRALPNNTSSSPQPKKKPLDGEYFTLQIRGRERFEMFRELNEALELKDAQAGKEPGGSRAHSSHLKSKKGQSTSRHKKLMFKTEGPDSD
Procedure, shortened: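 NCI-H358 cells pre-induced 24 h with 10 ng/ml doxycycline for eGFP-delta133p53alpha, plated dox-free and exposed 24 h at 37C to titrated compounds. Fixed, Hoechst-stained; gated GFP peak intensity by laser scanning cytometry, normalized to DMSO (0%) and 57.5 uM 5-azacytidine (100%).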

[2] = biological target: Cellular tumor antigen p53 (Homo sapiens) (UniProt P04637); assay: Primary qHTS for small molecule compounds that upregulate eGFP-tagged delta133p53alpha (in C-terminal) cells. (AID 2060324); settings: NCI-H358 delta133p53alpha-eGFP (C-terminal tag), GFP fluorescence imaging, 24 h; series mostly up to 57.5 µM;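 also: 0% = DMSO wells and 100% = 57.5 µM 5-azacytidine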
Procedure, shortened: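 Doxycycline (100 ng/ml, 24 h) first induced the eGFP fusion in NCI-H358 C-terminal-tag cells. Washed-out cells then received titrated compounds for 24 h at 37 °C before paraformaldehyde fixation, Hoechst staining and cytometric GFP quantification.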

[3] = biological target: Aldehyde dehydrogenase, mitochondrial (Homo sapiens) (UniProt P05091); assay: qHTS for Inhibitors of the Aldehyde Dehydrogenase Family (ALDH2) Validation screens (AID 2061302; active = well fitted inhibition curve with a large enough effect; title and protocol of this record describe different tests;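 also: plate controls were DMSO vehicle for no effect and maximal DPI positive control response for full effect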); settings: ALDH inhibition qHTS; series mostly up to 42.6 µM
[4] = biological target: Retinaldehyde dehydrogenase 3 (Homo sapiens) (UniProt P47895); assay: qHTS for Inhibitors of the Aldehyde Dehydrogenase Family (ALDH1A3) Validation screen (AID 2061312); settings: ALDH1A3 enzyme inhibition qHTS validation, fluorescence; series mostly up to 84.7 µM; also: % is scaled to controls: 0 for no effect and ±100 for the full control effect; nearly all actives have a fitted effect of over 45% in size
[5] = BET inhibitor-based combinations targeting novel dependencies in MECOM-rearranged (r) AML: SET-2 cell line (AID 2202231); settings: SET-2 AML cells viability, CellTiter-Glo luminescence, 48 h; viability: hits give low values, concentration not given here;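 also: plate controls were DMSO treated cells for no effect and wells without cells for full effect; nearly all actives have a fitted effect of over 35% in size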
Procedure, shortened: (§1)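 Cells were plated at 500 per well and exposed to an 11-point dose series of each drug for 48 hr. Viability was measured by CellTiter-Glo luminescence, normalized to DMSO and empty-well controls, and summarized as AUC and per-cell-line Z-AUC.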

[6] = BET inhibitor-based combinations targeting novel dependencies in MECOM-rearranged (r) AML: OCI-AML3 cell line (AID 2202232); settings: CellTiter-Glo luminescence, 48 h; Potency: OCI-AML3 viability; series mostly up to 46 µM;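 also: plate controls were DMSO vehicle wells for no effect and wells without cells for full effect; nearly all actives have a fitted effect of over 35% in size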
Procedure, shortened: as §1

[7] = BET inhibitor-based combinations targeting novel dependencies in MECOM-rearranged (r) AML: MV-4-11 cell line (AID 2202233); settings: MV-4-11 AML viability, CellTiter-Glo luminescence, 48 h; series mostly up to 46 µM;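 also: plate controls were DMSO for no effect and blank wells for full effect; nearly all actives have a fitted effect of over 45% in size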
Procedure, shortened: (§2)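 Activity is given as area under the curve and as Z-AUC, mean-centred within each cell line. It comes from 11-point dose curves normalized to DMSO and empty wells. CellTiter-Glo luminescence was read after 48 hr drug exposure of 500 cells/well.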

[8] = BET inhibitor-based combinations targeting novel dependencies in MECOM-rearranged (r) AML: HNT-34 cell line (AID 2202234); settings: HNT-34 AML viability, CellTiter-Glo luminescence, 48 h; series mostly up to 46 µM;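 also: plate controls were vehicle wells for no effect and cell-free wells for full effect; nearly all actives have a fitted effect of over 35% in size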
Procedure, shortened: as §2

[9] = BET inhibitor-based combinations targeting novel dependencies in MECOM-rearranged (r) AML: UCSD-AML1 cell line (AID 2202235); settings: UCSD-AML1 AML cells viability, CellTiter-Glo, 48 h; series mostly up to 46 µM;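 also: plate controls were DMSO vehicle wells for no effect and blank wells for full effect; nearly all actives have a fitted effect of over 40% in size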
Procedure, shortened: as §2

[10] = BET inhibitor-based combinations targeting novel dependencies in MECOM-rearranged (r) AML: AML-191 cell line (AID 2202236;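 also: plate controls were vehicle wells for no effect and wells without cells for full effect; nearly all actives have a fitted effect of over 35% in size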); settings: AML-191 viability, CellTiter-Glo luminescence, 48 h; series mostly up to 46 µM
Procedure, shortened: as §1

[11] = BET inhibitor-based combinations targeting novel dependencies in MECOM-rearranged (r) AML: AML-194 cell line (AID 2202237;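 also: plate controls were vehicle wells for no effect and wells without cells for full effect; nearly all actives have a fitted effect of over 40% in size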); settings: AML-194 (MECOM-r AML) viability, CellTiter-Glo, 48 h; series mostly up to 46 µM
Procedure, shortened: as §1

OC[C@H]1NC[C@@H](O)[C@@H]1O
inactive: activation [1] 4.88% | Potency [2] | Potency [3] | Potency [4]

Nc1nc2c(nc(Br)n2C2OC3COP(=O)(O)O[C@@H]3C2O)c(=O)[nH]1 (some centres not stated)
inactive: activation [1] 29.4% | Potency [2] | Potency [3] | Potency [4]

CCCCNc1cc(C(=O)O)cc(S(N)(=O)=O)c1Oc1ccccc1
inactive: activation [1] 1.67% and 7.38% and -16.3% | Potency [2] | Potency [3] | Potency [4] | viability [5] 115% | Potency [6] | Potency [7] | Potency [8] | Potency [9] | Potency [10] | Potency [11]

O=C(Nc1ccccc1)c1cc([N+](=O)[O-])ccc1Cl
inactive: activation [1] 24.9% | Potency [2] | Potency [3] | Potency [4]

NC[C@H]1O[C@@H](n2cnc3c(N)ncnc32)[C@H](O)[C@@H]1O
inactive: activation [1] 4.39% | Potency [2] | Potency [3] | Potency [4]

Clc1ccc(N2CCN(Cc3cc4ccccn4n3)CC2)cc1
inactive: activation [1] -21.6% | Potency [2] | Potency [3] | Potency [4]

CC(C)NCC(O)COc1ccc(CC(N)=O)cc1 (configuration not stated)
inactive: activation [1] -17.7% | Potency [2] | Potency [3] | Potency [4]

CCOC(=O)c1ncn2c1CN(C)C(=O)c1cc(F)ccc1-2
inactive: activation [1] -0.975% and -12.6% and 1.77% | Potency [2] | Potency [3] | Potency [4] | viability [5] 114% | Potency [6] | Potency [7] | Potency [8] | Potency [9]

CN=C(N)NCCC[C@H](N)C(=O)O
inactive: activation [1] -4.6% | Potency [2] | Potency [3] | Potency [4]

O=C(O)[C@H]1NCCC[C@H]1C(=O)O
inactive: activation [1] -3.88% | Potency [2] | Potency [3] | Potency [4]
